Usually inhibition stands for the percentage by which the read-out fell short of the control.

For this test, the target named is Single-stranded DNA-binding protein (Escherichia coli (strain K12)) (UniProt P0AGE0). Put plainly: disruption of SSB binding to ssDNA – biochemical, fluorescence polarization, selected ChemBridge compounds, counter-screen for HCV NS3 helicase inhibitor project (AID 720486).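 Further: displacers lower Cy5 polarization so higher inhibition means more SSB displaced.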 The conditions noted are these: E. coli SSB binding Cy5-dT15, fluorescence polarization; at 100 µM; active compounds read high. Background: Fluorescence polarisation rises when a labelled molecule tumbles more slowly, as on binding a larger partner.

Molecules are shown by their SMILES. Some of the results follow. A number with no mark means an inactive call.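 How the source made its calls: active means inhibition of at least 50%; inactive means the rest.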

Sequence of Single-stranded DNA-binding protein (Escherichia coli (strain K12)) (P0AGE0 whole entry, looked up): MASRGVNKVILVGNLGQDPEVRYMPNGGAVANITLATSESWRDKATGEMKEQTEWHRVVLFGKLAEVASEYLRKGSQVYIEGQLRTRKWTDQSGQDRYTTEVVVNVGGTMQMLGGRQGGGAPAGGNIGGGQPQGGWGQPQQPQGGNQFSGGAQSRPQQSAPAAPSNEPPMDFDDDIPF

For `CCOc1cc(C=C2C(=O)NC(=O)NC2=O)cc(Br)c1OCCOc1ccccc1C`, the inhibition was 36.9%.

For the origin of these results see PubChem BioAssay AID720486 (Milwaukee Institute for Drug Discovery, 2013).
